Inconclusive results are not listed. Calls of active or inactive are those of the source. Unless noted, calls follow the shape of the dose curve; as a rule, active = well fitted curve in the direction sought with a large enough effect; inconclusive = small, poorly fitted or top-dose-only effect, or another doubt; inactive = no such curve, though single readings can be large; an effect the other way counts as inactive or inconclusive.
Legend:
[1] = Cell Viability - BJ (AID 421; calls by dose curve;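 also: potency is read from the fitted curve at half-maximal effect; cells exposed to compound for 40 hours at 37 °C before readout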); conditions: BJ fibroblast viability, qHTS
Method in brief: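 Cytotoxicity in human BJ foreskin fibroblasts is scored as loss of cellular ATP after a 40-hour exposure, measured by luciferase luminescence. Controls are DMSO and 100 uM tamoxifen.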

[2] = Cell Viability - Jurkat (AID 426;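 active = dose-dependent loss of cell ATP signal giving a full or clear fitted curve, ranked by lower potency value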;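 also: potency is read from the fitted curve at half-maximal effect; cells exposed to compound for 40 hours at 37 °C before ATP read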); conditions: qHTS
Method in brief: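 Cells of the human T-cell leukemia line Jurkat (E6-1) are seeded at 5000 per well, treated with compound across a concentration range for 40 hours at 37 °C, then lysed with CellTiter-Glo; luminescence reports ATP.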

[3] = Cell Viability - Hek293 (AID 427;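 active = compounds whose dose-response curve shows a full or clear partial loss of cell viability, called from curve shape rather than a numeric limit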;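 also: potency is read from the fitted curve at half-maximal effect; cells exposed to compound for 40 hours at 37 °C before reading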); conditions: qHTS
Method in brief: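 qHTS, human embryonic kidney (adenovirus-transformed) cells; 40 hr cpd, 37 °C; CellTiter-Glo ATP luminescence. Norm: DMSO = 0, 100 uM tamoxifen = 100% inhibition. Hill-fit AC50.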

[4] = Cell Viability - HepG2 (AID 433; calls by dose curve;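 also: potency is read from the fitted curve at half-maximal effect; potency for ATP loss meaning cytotoxicity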); conditions: qHTS
Method in brief: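 ATP luminescence (CellTiter-Glo) after 40 h compound exposure, 37 °C, HepG2, 1500 cells/well, complete medium. Normalized: DMSO = basal, 100 uM tamoxifen = 100% inhibition. AC50 via standard Hill equation.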

[5] = Cell Viability - MRC5 (AID 434; calls by dose curve;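 also: potency is read from the fitted curve at half-maximal effect; potency reflects cytotoxicity seen as loss of intracellular ATP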); conditions: MRC5 lung fibroblast viability, qHTS
Method in brief: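 Decrease in intracellular ATP, quantified by luciferase light output, reflects compound toxicity toward MRC5 cells exposed for 40 hr in complete culture medium. Concentration-response curves, scaled between DMSO and 100 uM tamoxifen, gave AC50 values.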

[6] = Cell Viability - SK-N-SH (AID 435; calls by dose curve; also: potency is read from the fitted curve at half-maximal effect); conditions: SK-N-SH neuroblastoma cell viability qHTS
Method in brief: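 CellTiter-Glo ATP luminescence, 20 min RT read; cells pre-plated 5 hr, compound 40 hr at 37 °C, 1500 cells/well, complete medium. Normalized DMSO = 0, 100 uM tamoxifen = 100% inhibition; Hill-fit AC50.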

[7] = Cell Viability - N2a (AID 540); conditions: N2a mouse neuroblastoma cell viability; at 92.2 µM (top of the series);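 also: plate controls were DMSO alone for no effect and tamoxifen control for full effect; nearly all actives have a fitted effect of over 45% in size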
Method in brief: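 Cytotoxicity was scored as loss of cellular ATP in N2a cells, a mouse neuroblastoma line. Compounds are applied in a qHTS concentration series for 40 hr at 37 °C.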

[8] = Cell Viability - HUV-EC-C (AID 542); also: % is scaled to controls: 0 for no effect and ±100 for the full control effect; nearly all actives have a fitted effect of over 35% in size
Method in brief: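 Cells were seeded at 1000 per well and incubated 5 hr at 37 °C before compound addition. After 40 hr at 37 °C, CellTiter-Glo reagent was added for 20 min and luminescence read. AC50 values came from Hill-equation modelling.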

[9] = Cell Viability - H-4-II-E (AID 543); also: % is scaled to controls: 0 for no effect and ±100 for the full control effect; nearly all actives have a fitted effect of over 35% in size
Method in brief: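 Cells seeded at 1500 per well and rested 5 hr; compounds added; 40 hr incubation at 37 °C; CellTiter-Glo added, 20 min at room temperature; luminescence read. Hill-equation fits gave AC50.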

[10] = Cell Viability - SH-SY5Y (AID 544); conditions: SH-SY5Y neuroblastoma cell viability; viability change, negative = cytotoxic: at 92.2 µM (top of the series); also: nearly all actives have a fitted effect of over 55% in size
Method in brief: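 Cells were plated at 1500 per well and allowed 5 hr at 37 °C. Compounds were added across a concentration range and incubated 40 hr at 37 °C. CellTiter-Glo was added for 20 min at room temperature before luminescence reading.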

[11] = Cell Viability - Renal Proximal Tubule (AID 545); conditions: renal proximal tubule cells viability; at 91.7 µM (top of the series), primary cells of rat origin unless noted; also: nearly all actives have a fitted effect of over 40% in size
Method in brief: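 Rat kidney proximal tubule cells, freshly isolated; 1000 cells/well, 5 hr settle, compound 40 hr 37 °C. CellTiter-Glo 20 min RT, luminescence read. AC50 by standard Hill fit.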

[12] = Cell Viability - Mesenchymal (AID 546);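 also: cells exposed to compound for 40 hours before reading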
Method in brief: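 In this qHTS cytotoxicity format, glomerulus-derived human mesenchymal kidney cells received compound for 40 hr, then luciferase-based ATP quantitation. Concentration-response data were fitted with the Hill equation.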

[13] = Cellular Toxicity (caspase-3) HepG2 (AID 654);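 also: cells exposed to compound for 16 hours before reading; 0% = DMSO alone and 100% = caspase signal from 100 µM tamoxifen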
Method in brief: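 Caspase 3/7 activation in HepG2 is measured as rising luminescence after a 16 hr treatment at 37 °C. Values are scaled between DMSO basal and 100 uM tamoxifen, and AC50 is fitted with the Hill equation.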

[14] = Cellular Toxicity (caspase-3) Jurkat (AID 655); conditions: Jurkat caspase-3 activation, luminescence, DMSO = 0%, tamoxifen = 100%; at 92.2 µM (top of the series);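 also: cells exposed to compound for 16 h at 37 °C before reading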
Method in brief: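 Luminescent caspase-3/7 readout (aminoluciferin substrate cleavage) in human T-cell leukemia Jurkat cells after 16 hr compound exposure. Concentration-response normalized to DMSO and 100 uM tamoxifen; AC50 by standard Hill equation.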

[15] = Cellular Toxicity (caspase-3) HUV-EC-C (AID 656)
Method in brief: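 Luminescent caspase-3/7 activation (aminoluciferin substrate cleavage) in HUV-EC-C cells after 16 hr compound exposure, 37°C. Signal normalized to DMSO basal and 100 uM tamoxifen as 100%; AC50 from concentration-response fitted with the Hill equation.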

[16] = Cellular Toxicity (caspase-3) SHSY5Y (AID 657);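 also: cells exposed to compound for 16 hours at 37 °C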
Method in brief: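 Luminescent caspase-3/7 readout (aminoluciferin release) in SH-SY5Y cells after 16 h compound exposure in complete medium. Activity scaled between DMSO basal and 10 uM staurosporine as 100%; concentration-response fitted to Hill equation for AC50.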

[17] = Cellular Toxicity (caspase-3) BJ (AID 658)
Method in brief: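 Plated BJ cells (1000/well) rested 5 hr, received compound for 16 hr at 37 °C, then Caspase-Glo 3/7 reagent for 1 hr at room temperature before luminescence reading.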

[18] = Cellular Toxicity (caspase-3) MRC-5 (AID 659)
Method in brief: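 Apoptosis readout in MRC-5 cells: luciferase light generated after caspase 3/7 cleaves a peptide-aminoluciferin substrate, measured post 16 hr compound incubation at 37 °C.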

[19] = Cellular Toxicity (caspase-3) Mesangial (AID 660);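 also: combined caspase 3 and 7 activity read by Caspase-Glo luminescence; cells exposed to compound for 16 h before the caspase read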
Method in brief: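 Seed cells derived from normal human renal glomeruli, incubate 5 h, add compounds across concentrations and incubate 16 h at 37 °C. Caspase 3/7 activation is then quantified by luciferase light, with AC50 derived by Hill modeling.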

[20] = Cellular Toxicity (caspase-3) SK-N-SH (AID 661)
Method in brief: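 Cells were seeded and incubated 5 hr at 37 °C, dosed with compound over a concentration range for 16 hr, then given Caspase-Glo 3/7 reagent for 1 hr at room temperature before luminescence reading.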

[21] = Cellular Toxicity (caspase-3) H-4-II-E (AID 663);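 also: cells exposed to compound for 16 hr before readout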
Method in brief: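 Caspase 3/7 activation measured in H-4-II-E cells in complete culture medium after 16 hr treatment at 37 °C, using luciferase-coupled substrate readout; AC50 values come from Hill-equation fits of normalized concentration-response data.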

[22] = Cellular Toxicity (caspase-3) Hek293 (AID 664);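 also: cells exposed to compound for 16 h at 37 °C before readout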
Method in brief: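 qHTS, HEK293 (human embryonic kidney), 16 h cpd exposure in complete medium. Caspase-3/7 activation = luminescence increase; normalized to DMSO/100 uM tamoxifen; Hill-fit AC50.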

[23] = Cellular Toxicity (caspase-3) N2a (AID 665); conditions: N2a cells, luminescence, normalized: DMSO 0%, 10 µM staurosporine 100%; at 92.2 µM (top of the series);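 also: compound exposure lasted 16 h at 37 °C before readout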
Method in brief: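 Caspase-3/7 activation, measured as increased luminescence from aminoluciferin release, is quantified in mouse N2a cells exposed to compounds for 16 h. Values are normalized to DMSO and 10 uM staurosporine, with AC50 derived by Hill modelling.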

[24] = Cellular Toxicity (caspase-3) NIH 3T3 (AID 666);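 also: caspase signal read after 16 h compound exposure; 0% = DMSO basal and 100% = 100 µM tamoxifen stimulation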
Method in brief: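 Cells were plated at 1000 per well and incubated 5 hr at 37°C, then compound was added for 16 hr. Caspase-Glo 3/7 reagent followed for 20 min at room temperature before luminescence was read.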

COC1=CC(=O)OC(CCc2ccccc2)C1 (centres undefined)
inactive: Potency [1] > 92 µM | Potency [2] > 92 µM | Potency [3] > 92 µM | Potency [4] > 92 µM | Potency [5] > 92 µM | Potency [6] > 92 µM | activity change, negative = cytotoxicity [7] -9.01% | Potency [8] | Potency [9] | Potency [10] | activity change, negative = cytotoxicity [11] -1.23% | outcome [12] | outcome [13] | caspase-3 activation [14] 0.972% | outcome [15] | outcome [16] | outcome [17] | outcome [18] | outcome [19] | outcome [20] | outcome [21] | outcome [22] | caspase-3 activation [23] -5.42% | outcome [24]
